Rows were chosen to be rich in hits. Some 3.5% of all compounds tested hit in one or more screens of this group.
GPR151 activ = human GPR151 activation | Q8TDV0 | PathHunter beta-arrestin GPR151 cells, luminescence | activation, % at 11.2 µM | 650,000 tested, 1% active | AID 1508602; in the data active = activation above about 4.9%;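 note: 0% = median of compound wells and 100% = cells with positive control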
MITF inh = inhibitors of human MITF; O75030; AlphaScreen MITF homodimerization, bead proximity signal; inhibition, % at 2.6 µM; 650,000 tested, 0.91% active; in the data active = inhibition above about 50%;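 note: 0% = vehicle wells with protein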
TEAD-YAP inh = TEAD-YAP interaction inhibition; HEK-TIYL cells, TEAD-Gal4/YAP UAS-luciferase luminescence; inhibition, % at 9.12 µM; 640,000 tested, 1.4% active; in the data active = inhibition above about 32%;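 note: 0% = median of test compound wells and 100% = reference inhibitor wells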
FBW7 act = human FBW7 E3 ligase activation, primary screen | AlphaScreen FBW7–phospho-cyclin E peptide binding, activator screen | AID 1259310 | normalized activity (activation), % at 26.1 µM | Q969H0 | 650,000 tested, 0.13% active; in the data active = normalized activity above about 1.9%;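 note: purified mutant Fbw7 with reduced substrate affinity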
Target sequence (Q969H0 whole entry, looked up): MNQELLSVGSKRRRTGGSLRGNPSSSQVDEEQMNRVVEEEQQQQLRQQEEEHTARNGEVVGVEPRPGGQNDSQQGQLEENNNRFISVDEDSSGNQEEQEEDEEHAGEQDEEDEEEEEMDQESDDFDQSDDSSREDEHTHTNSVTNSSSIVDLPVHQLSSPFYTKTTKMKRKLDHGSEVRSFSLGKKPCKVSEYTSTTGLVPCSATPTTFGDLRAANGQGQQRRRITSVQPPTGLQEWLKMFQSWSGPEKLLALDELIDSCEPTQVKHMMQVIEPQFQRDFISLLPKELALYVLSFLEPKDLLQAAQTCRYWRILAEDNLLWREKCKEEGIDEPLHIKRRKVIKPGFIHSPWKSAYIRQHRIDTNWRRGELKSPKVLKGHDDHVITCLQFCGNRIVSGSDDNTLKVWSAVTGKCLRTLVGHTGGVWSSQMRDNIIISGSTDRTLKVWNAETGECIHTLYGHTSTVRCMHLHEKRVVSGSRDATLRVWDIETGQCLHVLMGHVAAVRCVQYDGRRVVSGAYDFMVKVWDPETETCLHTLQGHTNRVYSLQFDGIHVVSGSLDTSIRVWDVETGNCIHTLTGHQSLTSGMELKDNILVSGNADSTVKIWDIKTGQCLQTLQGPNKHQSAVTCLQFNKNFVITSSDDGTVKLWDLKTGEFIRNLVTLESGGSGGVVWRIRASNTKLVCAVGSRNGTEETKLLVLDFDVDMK
* = called active by the depositor; . = no result given; ! = repeats disagree.

SMILES | GPR151 activ | MITF inh | TEAD-YAP inh | FBW7 act
CCCCOC(=O)c1ccc(-n2cccc2)cc1 | 2 | -4 | -16 | 0
OCCNc1nc(Cl)nc(Nc2ccc3c(c2)OCO3)n1 | -1 | 13 | -56 | 0
CCOc1cc(N2CCOCC2)c(OCC)cc1NC(=O)CN1CCCC1 | 0 | 83* | -3 | -1
CN1CCN(/N=C/c2ccc(N(C)C)cc2)CC1 | -2 | 40 | -19 | 0
Cc1ccc(CCNC(=O)c2cc3c(s2)CS(=O)(=O)C3)cc1 | 0 | 5 | 0 | 0
O=C(NN1C(=O)C2C3C=CC(C3)C2C1=O)c1ccncc1 (centres undefined) | -1 | 1 | -7 | 0
CCN(CC)CCCNc1nc2cc(OC)c(OC)cc2c2nc(-c3ccccc3)nn12 | 1 | 17 | 32* | 0
COc1ccc2c(c1)c(C)c(C)n2CCc1ccc(C)nc1 | -2 | -6 | 50* | 0
O=c1oc2cc(O)ccc2cc1-c1nc(-c2ccccc2)cs1 | -1 | 4 | -1 | 0
COC(=O)C1=C(C)NC2=C(C(=O)CC(c3ccc(Cl)cc3)C2)C1c1ccc(Cl)cc1Cl (centres undefined) | 0 | -2 | 5 | 0
CC(C)c1cc(C(=O)Nc2ccc(Cl)cn2)nn1-c1nc2ccccc2s1 | 1 | 16 | 46* | 0
COc1ccc(CNCc2ccccc2)cc1OC | 1 | -9 | 2 | 0
Cc1ccc(-n2c(C)cc(C(=O)COC(=O)c3ccc[nH]c3=O)c2C)cc1 | 0 | 10 | -30 | 0
COc1ccc(C(=O)C[n+]2cccc(Br)c2)cc1 | 0 | -6 | -5 | 0
O=C(CNC(=O)c1cccc(F)c1)N/N=C/c1cc(Cl)ccc1O | 2 | -2 | -5 | 0
CCCN(C(=O)C1CCC1)c1nnc(-c2cccnc2)s1 | 0 | 16 | -16 | 0
CC(=O)c1cccc(-c2cnn3c(NCc4ccco4)ccnc23)c1 | 1 | 20 | -44 | 0
Nc1nc(CN2CCN(c3ccccc3F)CC2)nc(Nc2ccc(Cl)cc2)n1 | 0 | 0 | -8 | 0
COc1cccc(/C=N/NC(=O)c2cccs2)c1 | -2 | 18 | -73 | 0
Nc1nnc(SCC(=O)Nc2ccc(Br)cc2)s1 | -1 | -2 | 2 | 0
COc1ccc(OC)c(Nc2cc(C)nc3ccc(OC)cc23)c1 | 0 | 1 | 68* | 0
COC(=O)CCCN1C(=O)c2cccc3c(N4CCOCC4)ccc(c23)C1=O | 0 | -4 | 53* | 0
O=C(O)CN1C(=O)c2cccc3c(Cl)cc(Br)c1c23 | 0 | 2 | 1 | 0
CN1C(=O)/C(=C\C=C\c2ccco2)SC1=S | 1 | 82* | -1 | -1
CCCOc1ccc(C2NC(=O)NC(C)=C2C(=O)OCc2ccc(OC)cc2)cc1 (centres undefined) | -1 | -2 | 58* | 0
SMILES | GPR151 activ | MITF inh | TEAD-YAP inh | FBW7 act
COc1cc(-c2ccc(N=Nc3ccc4c(S(=O)(=O)O)cc(S(=O)(=O)O)c(N)c4c3O)c(OC)c2)ccc1N=Nc1ccc2c(S(=O)(=O)O)cc(S(=O)(=O)O)c(N)c2c1O | -2 | 77* | . | 0
N#Cc1cc(-c2nc(Nc3ccc(N4CCOCC4)cc3)ncc2F)cc(N2CCOCC2)c1 | -1 | -2 | 4 | 0
CCC(C)Nc1c(-c2ccc(C)cc2)c(=O)c1=O (centres undefined) | -2 | 13 | 24 | 0
COCC1CCCCN1Cc1nc(-c2ccc(OC)c(OC)c2OC)no1 (centres undefined) | 1 | -8 | -2 | 0
Cc1ccc(Nc2nc(-c3ccc(O)cc3)cs2)nc1 | 1 | -16 | 33* | 0
CC(=O)OCC(=O)C1(O)CCC2C3CC=C4CC(OC(C)=O)CCC4(C)C3CCC21C (centres undefined) | 1 | -6 | 0 | 0
O=c1c2ccccc2cnn1-c1nc2ccccc2[nH]1 | -11 | 9 | 94* | 0
Cn1c(SCCC(=O)O)nnc1-c1cccc([N+](=O)[O-])c1 | 1 | 8 | 7 | 0
CCCC(=O)Nc1ccc(OC)c(Cl)c1 | -3 | 16 | -2 | 0
O=C(Nc1cc([N+](=O)[O-])ccc1F)c1ccccc1 | -1 | 10 | 16 | 0
O=C1N=C(c2ccccc2)S/C1=C\c1cccc(Br)c1 | 0 | 10 | 6 | 0
CCOC(=O)/C(C#N)=C\c1ccc(OCC)cc1 | 2 | -11 | -3 | 0
CCOC(=O)c1[nH]c(C)c(C(=O)Nc2cc(C)ccc2C)c1C | 0 | 2 | 40* | 0
Cc1nnc(-c2ccc(N3CCc4ccccc4C3)c([N+](=O)[O-])c2)o1 | 1 | 22 | 45* | 0
CN(Cc1ccccc1)c1ncnc(N)c1[N+](=O)[O-] | -1 | 4 | 0 | 0
O=C1c2ccccc2-c2onc3c(N4CCOCC4)cc(NCCN4CCCC4)c1c23 | -1 | 61* | -42 | 0
CCOc1cccc2nc(NC(=O)c3ccc(Oc4ccccc4)cc3)sc12 | 0 | -5 | -8 | 0
COC(CN(C)c1ccc(-c2ccc(O)cc2)cn1)OC | 1 | 9 | 64* | 0
Cc1cnc(-c2ccc(C(N)=O)cc2)nc1NCc1cccnc1 | -3 | 2 | 1 | 0
CC1=C(C(=O)Nc2ccc(C)cn2)C(c2ccc(C)cc2)C2=C(CC(C)(C)CC2=O)N1 (centres undefined) | 1 | 10 | 8 | 0
CCOc1cc(-c2nc3cnccn3c2NCCOC)ccc1O | 0 | 24 | -1 | 6.3*
CN(C)c1ncc(C(=O)NCCn2nc(-c3cccs3)oc2=O)cn1 | -1 | -2 | -2 | 0
Nc1ccc2oc(-c3ccc4nc[nH]c4c3)nc2c1 | -6 | 6 | 61* | 0
N#Cc1cc2c([nH]c1=S)CCCCC2 | 0 | 6 | -14 | 0
Oc1ccccc1/C=N\Nc1nc2ccccc2o1 | -3 | 22 | 52* | 0
SMILES | GPR151 activ | MITF inh | TEAD-YAP inh | FBW7 act
COc1cccc(-c2nnc(SCC(=O)Nc3ccccc3OC)n2-n2cccc2)c1 | -1 | 2 | 50* | 0
CS(=O)(=O)Nc1cccc(-c2ccnc(Nc3ccc(-n4cncn4)cc3)n2)c1 | 2 | 12 | 91* | 0
CCNc1cc(C)nc(Nc2ccc(NC(=O)c3cc(OC)c(OC)c(OC)c3)cc2)n1 | -1 | 12 | 77* | 0
CC(C)n1cnc2c(Nc3ccc4c(c3)OCO4)nc(Nc3ccc(-n4ccnc4)cc3)nc21 | -1 | 6 | 39* | 0
COc1ccccc1NC(=S)NC(=O)c1ccccc1OC | -1 | 7 | 39* | 0
CC(=O)N1c2ccc(S(=O)(=O)NC(C(=O)Nc3cccc(C)n3)C(C)C)cc2CC1C (centres undefined) | -2 | -2 | 2 | 0
COc1ccc(NC2=C(C(C)=O)C(c3ccc(OC)cc3)C(C(C)=O)C(C)(O)C2)cc1 (centres undefined) | 0 | 9 | 4 | 0
Nc1nc(N)nc(CCCn2c(-c3nonc3N)nc3ccccc32)n1 | 0 | 12 | 57* | 0
CCCNc1nc(Nc2cccnc2)nc2c1ncn2-c1ccsc1 | 0 | 0 | 61* | 0

Compound activity (PubChem)
